The record followed here is PubChem BioAssay (NCATS).

Where “and” joins values, the source holds several entries; their conditions need not be identical. Identical values can stand only once. Results filed as inconclusive are left out. More than one record can exist for a structure, and the calls need not agree. Calls of active or inactive are those of the source. Unless noted, the call rests on the fitted dose curve; in most records, active means well fitted curve in the direction sought with a large enough effect; inconclusive means small, poorly fitted or top-dose-only effect, or another doubt; inactive means no such curve, though single readings can be large; an effect the other way counts as inactive or inconclusive.

A short description of experiment [1]: qHTS Assay for Identification of Small Molecule Antagonists for NFkB Signaling Pathway (AID 895; active means well fitted inhibition curve with a large enough effect in the signal ratio, with a control signal flat, not every such curve was filed as active; the % refers to the signal ratio; further: potency means the concentration at half of the fitted maximal effect). An outline of the steps: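 ME-180 NFkB-bla cells (beta-lactamase under NFkB response element), plated overnight, treated with compound then 10 pM TNF alpha (about EC50) for 5 hrs at 37 C. LiveBLAzer FRET read at 460/530 nm emission, 405 nm excitation.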
(In general: Quantitative high-throughput screening tests each substance at several concentrations.)

Experiment [2] addresses Cytochrome P450 2C19 (Homo sapiens) (UniProt P33261). The experiment is described as follows: qHTS Assay for Inhibitors and Substrates of Cytochrome P450 2C19 (AID 899). Further: nearly all actives have a fitted effect of over 60% in size. Further: potency means the concentration at half of the fitted maximal effect. An outline of the steps: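 Signal comes from luciferase acting on luciferin released by CYP2C19-mediated hydroxylation of Luciferin-H EGE, 10uM (KM). Assay mix: 5nM enzyme, 50mM KPO4; 60 min at 37C with NADPH regeneration. Data normalized against 57uM ketoconazole.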

A short description of experiment [3]: qHTS Assay for Identification of Small Molecule Agonists for Thrombopoietin (TPO) Signaling Pathway (AID 917). Further: on the % scale 0 is the no-effect control and ±100 the full control effect. In short, it runs like this:
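Luciferase reporter (Glycoprotein IIb promoter) in IL-3-deprived Ba/F3 cells carrying human TPO receptor; compounds co-added with 26 pM TPO, incubated 24 h, 37 C. Steadylite luminescence measured after 10 min.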

Experiment [4] concerns the target Muscarinic acetylcholine receptor M1 (Rattus norvegicus) (UniProt P08482). The experiment is described as follows: qHTS Assay for Antagonists of Acetylcholine Muscarinic M1 Receptor: Kinetic Measurement of Intracellular Calcium Response (AID 943). Further: nearly all actives have a fitted effect of over 75% in size. Further: potency means the concentration at half of the fitted maximal effect. An outline of the steps:
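Read-out: peak over basal Fluo-4 fluorescence, kinetic at 1 Hz for 4 min after EC80 carbachol (100 nM final). Rat M1-CHO cells, dye loaded 1 h at 37C, compound added 10 min before agonist.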

Experiment [5] has the same target. The experiment is described as follows: qHTS Assay for Antagonists of Acetylcholine Muscarinic M1 Receptor: Measurement of IP-One Response (AID 944). Further: nearly all actives have a fitted effect of over 75% in size. Further: potency means the concentration at half of the fitted maximal effect. In short, it runs like this: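 Read-out: HTRF competition between d2-IP1 and Eu-cryptate anti-IP1 antibody, emission 620 and 665 nm. Stimulus was carbachol, EC80 (200 nM), for 30 min in M1-CHO cells (rat receptor), after 10 min compound pre-treatment.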

For experiment [6], the target named is Pyruvate kinase PKM (Homo sapiens) (UniProt P14618). Briefly: qHTS Assay for Activators of Human Muscle Pyruvate Kinase (AID 954; active means well fitted curve in the direction sought with a large enough effect, not every such curve was filed as active;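 further: 0% = uninhibited enzyme and -100% = no enzyme or full thiadiazolimine inhibition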). In short, it runs like this:
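PKM2, human, >95% pure, 0.1 nM; PEP 0.5 mM (Km), ADP 0.1 mM; 50 mM imidazole pH 7.2, 50 mM KCl, 0.01% Tween 20, 0.05% BSA; 1 h RT; luciferase luminescence readout.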

For experiment [7], the target named is Pyruvate kinase (Leishmania mexicana) (UniProt Q27686). Briefly: qHTS Validation Assay for Inhibitors of Leishmania Mexicana Pyruvate Kinase (AID 945).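 Further: 0% = DMSO only neutral control wells.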 An outline of the steps: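 LmPYK E451W 0.2 nM; 0.5 mM PEP, 0.1 mM ADP, 7 mM MgCl2, 50 mM KCl, imidazole pH 7.2, 0.01% Tween 20, 0.05% BSA; 1 h RT; PKLight luminescence; DMSO-normalized.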
Pyruvate kinase (Leishmania mexicana), sequence (Q27686 2-499 E452W): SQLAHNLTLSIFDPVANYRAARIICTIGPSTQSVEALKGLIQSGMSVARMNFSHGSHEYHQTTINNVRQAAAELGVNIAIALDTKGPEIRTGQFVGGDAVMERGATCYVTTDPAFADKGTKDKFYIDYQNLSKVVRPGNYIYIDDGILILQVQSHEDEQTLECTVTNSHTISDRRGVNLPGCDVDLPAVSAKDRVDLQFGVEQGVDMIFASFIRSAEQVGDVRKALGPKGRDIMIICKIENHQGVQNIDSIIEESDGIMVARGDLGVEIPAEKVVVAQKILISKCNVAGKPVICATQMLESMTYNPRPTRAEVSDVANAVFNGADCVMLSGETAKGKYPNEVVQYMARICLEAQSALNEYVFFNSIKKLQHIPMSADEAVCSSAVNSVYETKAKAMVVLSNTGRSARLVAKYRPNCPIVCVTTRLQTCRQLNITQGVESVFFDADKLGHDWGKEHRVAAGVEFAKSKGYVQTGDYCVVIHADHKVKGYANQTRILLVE
The nature of experiment [8]: Confirmation and Secondary Assay for Modulators of Hemoglobin Beta Chain Splicing at IVS2 705 locus (AID 930).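 Further: HeLa cells stably expressing the EGFP-705 splicing reporter; series mostly up to about 46 µM; % of control where 0% means no effect.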 An outline of the steps:
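HeLa cells stably carrying EGFP interrupted by mutant beta-globin IVS2-705 intron (CMV-driven) were seeded at 500 cells/well, treated next day with compound for 2 days at 37C; corrected splicing restores EGFP, read as total peak GFP intensity per well.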

Experiment [9] in a line: qHTS Assay for Identification of Small Molecule Agonists for Hypoxia Response Element Signaling Pathway (AID 914; active means well fitted activation curve with a large enough effect in the signal ratio, with a control signal flat, not every such curve was filed as active; the % refers to the signal ratio; further: % of control where 0% means no effect). As to conditions: ME-180 (cervical carcinoma) HRE-bla reporter, beta-lactamase ratio, CoCl2, 17 h; activation: stronger effect = higher value. An outline of the steps:
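ME-180 cells carrying an HRE-driven beta-lactamase reporter were treated with compounds in a titration series plus an EC50 level of CoCl2 for 17 h at 37 degrees Celsius; CCF4 readout as the 460nm/530nm ratio gave AC50 values.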

Experiment [10] can be described thus: qHTS Assay for Identification of Small Molecule Antagonists for Thrombopoietin (TPO) Signaling Pathway (AID 918). Further: potency means the concentration at half of the fitted maximal effect; nearly all actives have a fitted effect of over 60% in size. The conditions noted are these: TPO-dependent cell signaling reporter, antagonist mode. An outline of the steps: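 Luminescence read-out: GPIIb-promoter luciferase in Ba/F3 cells carrying human TPO receptor. Compounds added with 26 pM TPO (EC50), 24 hrs, 37 C, 5% CO2; cells deprived of IL-3 overnight beforehand. Inhibition of signal scored.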

Cytochrome P450 2C19 (Homo sapiens), sequence (P33261 whole entry, looked up): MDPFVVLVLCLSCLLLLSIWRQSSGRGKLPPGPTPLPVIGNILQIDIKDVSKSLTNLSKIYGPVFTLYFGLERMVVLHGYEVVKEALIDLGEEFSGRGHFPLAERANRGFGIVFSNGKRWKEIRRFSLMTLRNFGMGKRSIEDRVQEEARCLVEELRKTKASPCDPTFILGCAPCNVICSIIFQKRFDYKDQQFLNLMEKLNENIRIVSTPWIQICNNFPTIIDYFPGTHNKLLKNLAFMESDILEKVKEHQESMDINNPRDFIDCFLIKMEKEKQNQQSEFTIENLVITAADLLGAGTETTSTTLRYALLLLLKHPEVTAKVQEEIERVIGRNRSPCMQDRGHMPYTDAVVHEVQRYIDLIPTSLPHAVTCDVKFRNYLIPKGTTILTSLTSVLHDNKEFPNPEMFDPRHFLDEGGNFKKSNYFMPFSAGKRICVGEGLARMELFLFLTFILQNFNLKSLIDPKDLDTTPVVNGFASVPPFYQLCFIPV
Muscarinic acetylcholine receptor M1 (Rattus norvegicus), sequence (P08482 whole entry, looked up): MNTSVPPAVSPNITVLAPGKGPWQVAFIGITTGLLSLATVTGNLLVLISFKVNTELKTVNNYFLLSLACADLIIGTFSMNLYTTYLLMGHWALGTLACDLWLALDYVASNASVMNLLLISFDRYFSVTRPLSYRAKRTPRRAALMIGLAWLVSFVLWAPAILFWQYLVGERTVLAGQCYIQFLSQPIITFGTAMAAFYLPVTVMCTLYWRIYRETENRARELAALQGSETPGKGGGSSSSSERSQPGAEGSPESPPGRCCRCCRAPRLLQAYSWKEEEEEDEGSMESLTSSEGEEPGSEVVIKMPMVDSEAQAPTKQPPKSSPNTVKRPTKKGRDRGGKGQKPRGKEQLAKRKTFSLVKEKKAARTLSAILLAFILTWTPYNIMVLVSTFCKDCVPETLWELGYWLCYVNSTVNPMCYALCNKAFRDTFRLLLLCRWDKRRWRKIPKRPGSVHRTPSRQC
Pyruvate kinase PKM (Homo sapiens), sequence (P14618 whole entry, looked up): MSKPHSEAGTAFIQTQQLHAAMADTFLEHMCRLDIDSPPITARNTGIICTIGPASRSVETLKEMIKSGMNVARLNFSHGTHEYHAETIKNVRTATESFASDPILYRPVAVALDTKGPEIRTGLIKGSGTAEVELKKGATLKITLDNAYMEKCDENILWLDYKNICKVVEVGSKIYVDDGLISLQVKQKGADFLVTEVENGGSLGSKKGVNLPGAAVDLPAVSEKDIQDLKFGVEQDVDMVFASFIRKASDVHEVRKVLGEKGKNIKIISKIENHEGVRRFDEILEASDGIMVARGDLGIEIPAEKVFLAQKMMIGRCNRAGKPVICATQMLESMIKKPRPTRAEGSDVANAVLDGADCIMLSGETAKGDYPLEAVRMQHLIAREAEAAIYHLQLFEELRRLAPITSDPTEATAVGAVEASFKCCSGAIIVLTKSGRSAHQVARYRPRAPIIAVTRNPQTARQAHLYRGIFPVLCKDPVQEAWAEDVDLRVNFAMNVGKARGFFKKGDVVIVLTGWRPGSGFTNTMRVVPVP

On to `N[C@H](C(=O)O)c1cc(O)cc(O)c1`, for which the Potency result in experiment [1], in [2], in [3], in experiment [4] and in experiment [5] was “inactive” throughout. In addition, the result in [6] was inactive.
In the case of `O=C(O)/C(=C/c1c(C(=O)O)[nH]c2cc(Cl)cc(Cl)c12)c1ccccc1`, the Potency result in [1], in [3], in experiment [4], in [5] and in experiment [7] was “inactive” in each case. Also, in experiment [6], the result was inactive.
Consider `NC1(C(=O)O)CCCCC1`, for which the Potency result in experiment [1], in [2], in experiment [3], in experiment [5] and in experiment [7] was “inactive” in each case. The compound was called inactive in experiment [6].
In the case of `NCCCNCCCCNCCCN`, the Potency entry in [1] and in [5] was “inactive” in each case. In addition, the Potency result in experiment [2] was “inactive and 7.94 µM (active)”. Also, the call in experiment [6] was inactive.
Regarding `Cc1nc2c(OCc3ccccc3)cccn2c1CC#N`, the Potency result in experiment [1], in [2], in [3] and in [7] was “inactive” in each case. Further, in [6], the result was inactive.
Turning to `CC(=O)NCCc1c[nH]c2ccc(O)cc12`, the Potency entry in experiment [1], in experiment [3], in [4], in experiment [5] and in experiment [7] was “inactive” throughout. Further, the result in [8] and in experiment [6] was inactive.
In the case of `CCN1C(=O)C=CC1=O`, the Potency result in [1], in experiment [4] and in [7] was “inactive” throughout. Besides, the activation in [9] was 23.4% (inactive). Also, in experiment [10], the Potency was 1.58 µM (active). Also, in [6], the call was inactive.
`CCCn1c(=O)c2[nH]c(C3CCCC3)nc2n(CCC)c1=O`: the Potency result in experiment [1], in experiment [2], in experiment [3] and in [7] was “inactive” throughout. Besides, the compound was called inactive in [8] and in experiment [6].
With `C/C(=C\c1ccc(C(=O)O)cc1)c1ccc2c(c1)C(C)(C)CCC2(C)C`, the Potency in [1] is 10 µM (active). Moreover, the activation in experiment [9] was -65.3% (inactive). Moreover, the Potency entry in experiment [5] and in experiment [7] was “inactive” in each case. In experiment [6], the call was inactive.
As for `O=C(O)C1=CCCNC1`, the Potency entry in [1], in experiment [3], in experiment [4] and in experiment [7] was “inactive” throughout. The outcome in experiment [8] and in experiment [6] was inactive.
As to `O=C(O)c1cccnc1C(=O)O`, the Potency result in experiment [1], in experiment [2], in experiment [3], in [4] and in experiment [5] was “inactive” throughout. Further, the compound was called inactive in experiment [8] and in experiment [6].
Take `C#CCn1c(=O)c2c(ncn2C)n(C)c1=O`: the Potency entry in [1], in experiment [3], in [4] and in experiment [5] was “inactive” in each case. Besides, the compound was classed as inactive in experiment [6].
As to `O=c1onc2cnc3ccccc3n12`, in experiment [1], the Potency was 5.62 µM (active). Also, the Potency entry in experiment [2], in experiment [3], in [5] and in [7] was “inactive” each time. For the same compound, the compound was called inactive in [6].
On to `Cc1ccc2c(c1)C(N1CCN(C)CC1)=Nc1cccnc1N2`, for which the Potency in experiment [1] is 11.2 µM (active); in [4], 0.0355 µM (active); in experiment [5], 0.0794 µM (active). Besides, the Potency result in [3] and in experiment [7] was “inactive” each time. For the same compound, the outcome in [6] was inactive.
With `CNc1cc(NS(=O)(=O)c2ccc(N)cc2)nc(NC)n1`, the Potency result in [1], in experiment [2], in experiment [3], in experiment [4] and in experiment [7] was “inactive” in each case. The compound was classed as inactive in experiment [6].
With `O=C(O)C1=CCNCC1`, the Potency entry in [1], in [3], in experiment [4] and in experiment [5] was “inactive” each time. Also, the compound was classed as inactive in experiment [8] and in experiment [6].
